VP16 counter = VP16 counterscreen qHTS for inhibitors of ROR gamma transcriptional activity; Drosophila S2 Gal4-VP16 UAS-luciferase, luminescence, 20 h; Potency, µM (highest dose often 53.6 µM), without a hit: at the highest dose activity, negative = inhibition, hits mostly inhibitors; 310,000 tested, 3.5% active;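 also: Gal4-VP16 expression switched on by copper sulfate through the metallothionein promoter; nearly all actives have a fitted effect of over 50% in size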
Luc counter = Counterscreen for Luciferase (Kinase-Glo TM) Inhibition; Kinase-Glo luciferase, ATP luminescence, 8 min; Potency, µM (series often up to 38.3 µM), for inactives: at the highest dose activity change, negative = inhibition, actives largely listed as inhibitors; 200,000 tested, 0.28% active; also: nearly all actives have a fitted effect of over 60% in size
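Luminescence was the read-out, taken after 8-minute incubation at ambient temperature. Luciferase turned over luciferin with 10 uM ATP in imidazole pH 7.2 buffer containing KCl, MgCl2, Tween 20 and BSA.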
RORg inh = qHTS for inhibitors of ROR gamma transcriptional activity. 310,000 tested, 5.4% active. Potency, µM (doses to about 53.6 µM), without a hit: top-dose activity change, negative = inhibition, most hits filed as inhibitors. Nuclear receptor ROR-gamma (Mus musculus), P51450. Drosophila S2 Gal4-RORgamma UAS-luciferase reporter, 20 h; also: nearly all actives have a fitted effect of over 60% in size
Target sequence (P51450 whole entry, looked up, the tested form may be a part): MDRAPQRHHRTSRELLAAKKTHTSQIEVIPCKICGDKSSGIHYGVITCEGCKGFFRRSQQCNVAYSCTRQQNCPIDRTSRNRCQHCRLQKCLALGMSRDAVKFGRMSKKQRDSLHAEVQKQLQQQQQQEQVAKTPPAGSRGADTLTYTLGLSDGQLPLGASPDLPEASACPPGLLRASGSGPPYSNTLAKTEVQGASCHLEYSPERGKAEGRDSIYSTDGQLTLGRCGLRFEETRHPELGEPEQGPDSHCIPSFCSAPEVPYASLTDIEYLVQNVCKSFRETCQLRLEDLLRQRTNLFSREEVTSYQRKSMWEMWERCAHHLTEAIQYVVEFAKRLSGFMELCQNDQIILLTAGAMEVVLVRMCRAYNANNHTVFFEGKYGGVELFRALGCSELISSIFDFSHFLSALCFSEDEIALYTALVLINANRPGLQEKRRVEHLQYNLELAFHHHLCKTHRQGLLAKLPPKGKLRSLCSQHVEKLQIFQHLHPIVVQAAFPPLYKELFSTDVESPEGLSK
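Stable Schneider cell line, Gal4 DNA-binding domain fused to ROR gamma, UAS-luciferase. Cmpd 1 hr RT → CuSO4 700 uM final → 20 hr RT → luciferase reagent 10 min → luminescence.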
The depositor's hits bear a star; [ ] = remark or other dose. In the library only some 6.4% were active in any assay of this set; here they are far more common. Calls follow the shape of the dose curve; as a rule, active = well fitted curve in the direction sought with a large enough effect; inconclusive = small, poorly fitted or top-dose-only effect, or another doubt; inactive = no such curve, though single readings can be large; an effect the other way counts as inactive or inconclusive. % is scaled to controls: 0 for no effect and ±100 for the full control effect; potency is read from the fitted curve at half-maximal effect.

S=C(NCCNCc1ccccc1)NC1CCCCC1 was read as VP16 counter inconclusive, Luc counter 1% and RORg inh 4µM*.
`Cc1ccccc1NC(=O)Cc1c[nH]c2ccccc12` gave VP16 counter -8% and RORg inh -6%.
For COc1cc(OC)c(N(C)C(=O)c2cn(C)c(=O)c3cc(OC)c(OC)cc23)cc1Cl the results were VP16 counter 6% and RORg inh 1%.
CCOc1ccccc1/C=N/Nc1nc(C)cc(=O)[nH]1 was read as VP16 counter 1% and RORg inh -2%.
COc1ccc(CCNC(=O)C/C(C)=N/NC(=O)C2CCCCC2)cc1OC was read as VP16 counter inconclusive, Luc counter -3% and RORg inh -12%.
Screening Cc1cccc(NS(=O)(=O)Cc2ccccc2)n1 returned VP16 counter -5%, Luc counter -3% and RORg inh 29%.
For CCn1c(=O)c(C(=O)NCc2ccc(F)cc2)c(O)c2ccccc21 the results were VP16 counter inconclusive and RORg inh 13µM*.
`O=C(Cn1cc(C(=O)C(F)(F)F)c2ccccc21)N1CCOCC1` gave VP16 counter 1%, Luc counter -1% and RORg inh 1%.
Screening Cc1nc2ccccc2n1CC(O)COc1ccc(Br)cc1 (stereo not drawn) returned VP16 counter 14µM*, Luc counter -3% and RORg inh inconclusive.
COc1ccc(Cl)cc1NC(=S)NCc1cccnc1 was read as VP16 counter -6%, Luc counter 2% and RORg inh 9%.
Screening COc1ccc(CC(=O)NCc2n[nH]c(=S)n2-c2cccc(C)c2)cc1 returned VP16 counter 4%, Luc counter -6% and RORg inh -34%.
`O=C(Cc1ccccc1)N/N=C/c1cc(Br)cc(Cl)c1O` gave VP16 counter 1.3µM*, Luc counter -6% and RORg inh 0.56µM*.
For Cc1ccc(C(=O)N(C)CC(=O)Nc2ccc(F)c(F)c2F)o1 the results were VP16 counter -3%[10 µM], Luc counter 3% and RORg inh 15%.
COc1ccc(C(=O)CCS(=O)(=O)c2ccc(C)cc2)cc1OC was read as VP16 counter 4.5µM* and RORg inh 2.8µM*.
For COC(=O)c1sccc1NC(=S)Nc1ccc(F)cc1F the results were VP16 counter inconclusive, Luc counter 3% and RORg inh 5.6µM*.
For Cn1nc(C(C)(C)C)cc1C(=O)NCc1ccc(N2CCCC2=O)cc1 the results were VP16 counter 0.56µM*, Luc counter 1% and RORg inh inconclusive.
`O=C(NC1CCCCC1)c1ccc2c(c1)OCO2` gave VP16 counter 14% and RORg inh 11%.
Fc1ccc(NC(=S)Nc2cccnc2)c(Cl)c1 was read as VP16 counter -4%, Luc counter -1% and RORg inh -22%.
Screening COc1cc(OC)cc(N2C(=O)CC(N3CCC(C(=O)N4CCCCC4)CC3)C2=O)c1 (stereo not drawn) returned VP16 counter inconclusive and RORg inh 0%.
CC(C)[C@@H](CC(=O)N[C@@H]1CCCC[C@H]1C(=O)N[C@H](CC(=O)N[C@@H](CCC(=O)O)CC(=O)O)Cc1c[nH]c2ccccc12)NC(=O)C[C@H](Cc1ccccc1)NC(=O)[C@@H]1CNCC[C@H]1N was read as VP16 counter -13%, Luc counter 0% and RORg inh -15%.
Cc1ccc(CNC(=O)C2CCN(S(=O)(=O)c3ccc4c(c3)CC(C)N4C(=O)C3CCC3)CC2)o1 (stereo not drawn) was read as VP16 counter -5% and RORg inh 5%.
Screening CCn1c(-c2cc(-c3cc(C)ccc3C)nc3ccccc23)n[nH]c1=S returned VP16 counter -1%, Luc counter 1% and RORg inh inconclusive.
`O=C(NNC(=S)Nc1ccccc1Cl)c1ccccc1Cl` gave VP16 counter 5% and RORg inh 5%.
Screening CCOC(=O)c1cnc(-n2nc(C)cc2C)nc1Nc1ccc2c(c1)OCO2 returned VP16 counter -2%, Luc counter -1% and RORg inh -29%[10 µM].
COc1cc(OC)c2cc(C(=O)N/N=C/c3cccc(OC)c3O)[nH]c2c1 was read as VP16 counter 4.5µM* and RORg inh 2.2µM*.
`C=C(C(C)=O)C(O)c1cccc(Br)c1` (stereo not drawn) gave VP16 counter 13%, Luc counter -1% and RORg inh -1%.
For C/C(=N\Nc1nc2ccccc2s1)c1ccc(Br)s1 the results were VP16 counter inconclusive and RORg inh 7.1µM*.
CCC(NC(=O)Nc1ncccc1C)(C(F)(F)F)C(F)(F)F was read as VP16 counter -3%, Luc counter -9% and RORg inh 7%[10 µM].
Screening Cc1ccc(-n2cc(CN3CCC(CO)(Cc4ccccc4)CC3)cn2)cc1 returned VP16 counter 4% and RORg inh 4%.
CCCCC1=NN(C(=O)c2cocc2C)C(O)(C(F)(F)F)C1 (stereo not drawn) was read as VP16 counter inconclusive, Luc counter 1% and RORg inh inconclusive.
CCSc1nnc2n1C(C)(C)Cc1ccccc1-2 was read as VP16 counter 9%, Luc counter -4% and RORg inh 0%.
`O=C(N/N=C(\Cc1ncc[nH]1)c1ccccc1)c1ccccc1` gave VP16 counter -9%[10 µM], Luc counter 8% and RORg inh 11µM*.
For COc1cc(OC)nc(Oc2ccc(N)c(C)c2)n1 the results were VP16 counter -1% and RORg inh -2%.
Cc1nc(C(=O)NNC(=O)c2ccccc2Cl)c(C(F)(F)F)o1 was read as VP16 counter -15% and RORg inh inconclusive.
For Cc1cc(N=Cc2c(O)ccc3ccccc23)no1 the results were VP16 counter -12% and RORg inh -29%.
`COc1ccc(Cl)cc1C(=O)NNC(=S)NC(=O)c1cc(-c2ccc(Cl)cc2)nc2ccccc12` gave VP16 counter inconclusive, Luc counter -8% and RORg inh 1.3µM*.
For COc1ccc(Cn2c(-c3ccc(OC)cc3)nc3ccccc32)cc1 the results were VP16 counter inconclusive, Luc counter 1% and RORg inh 11µM*.
Screening Cc1ccc(OCCNC(=O)Cc2ccc(F)cc2)cc1 returned VP16 counter -14%, Luc counter -2% and RORg inh 7%.
COc1cc(C(=O)NC(C)CCn2cccn2)ccc1OC1CCN(C(C)=O)CC1 (stereo not drawn) was read as VP16 counter 0% and RORg inh 13%.
CCC(=O)N1CCN(c2ccc(NC(=S)NC(=O)c3cc4ccccc4o3)cc2)CC1 was read as VP16 counter 4µM* and RORg inh 13µM*.
Cc1ccccc1C(=O)Nc1ccccn1 was read as VP16 counter 16%, Luc counter -1% and RORg inh 3%.
